BRCA1 expr act = BRCA1 expression activation; MCF7-BRCA1-FFLuc reporter, luminescence, 48 h; response scale: scaled: vehicle 0%, 10 µM genistein 100%; Potency, µM (titrated, usually from 46.1 µM), inactives show at the top dose activation, usual class: activators; 380,000 tested, 1.1% active; AID 624202; also: potency is read from the fitted curve at half-maximal effect; nearly all actives have a fitted effect of over 80% in size
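Luminescence from a BRCA1-driven firefly luciferase in MCF7 cells was the read-out, taken 15 min after substrate addition following 48 h compound exposure at 37 °C. Data were normalized to a 10 microM genistein control and DMSO vehicle.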
p53 reactivator = restores transcriptional activity of mutant p53 | AID 504706 | Potency, µM (top dose mostly 92.2 µM), for inactives: at the top dose activity change, positive = activation, most hits filed as activators | H1299 p53-A138V BP100-luciferase reporter, luminescence, 24 h | 320,000 tested, 0.063% active; also: potency is read from the fitted curve at half-maximal effect; % of control where 0% means no effect; nearly all actives have a fitted effect of over 45% in size
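p53-null H1299 cells stably carrying temperature-sensitive p53-A138V and a BP100-luciferase reporter were pinned with compounds (4-point, 1:5 series) and held 24 hrs at 37 deg C. Luminescence was read 10 min after detection reagent.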
Nrf2 block = Nrf2 pathway inhibition; Potency, µM (doses to about 46 µM), for inactives: at the top dose activity change, negative = inhibition, actives largely listed as inhibitors; AID 504444; 360,000 tested, 2.1% active; A549 ARE-Fluc reporter, luciferase luminescence, 18-24 h; also: potency is read from the fitted curve at half-maximal effect; % is scaled to controls: 0 for no effect and ±100 for the full control effect; nearly all actives have a fitted effect of over 60% in size
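A549 ARE_Fluc cells, 5000/well, 5% FBS OPTI-MEM; compounds in dose-response, 18-24 h at 37 °C/5% CO2; CellTiter-Fluor viability read (Ex 405/Em 525), then BugLite luciferase luminescence = Nrf2 activity.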
IL2 activator = IL-2 activation; 360,000 tested, 0.065% active; IL-2 activation reporter assay, cell-based qHTS; stimulated with anti-CD3/CD4/CD28 beads; in transgenic mouse T cells; activation, % (series mostly up to about 46 µM); AID 652025; in the data active = activation above about 50%; inconclusive = mostly about 30% to 49%; also: 0% is about no effect
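Unstimulated transgenic mouse T cells preincubated 60 min with compound, then stimulated with anti-CD3/anti-CD4-coated beads plus anti-CD28 for 18 h at 37 degrees C. IL-2 response read as EGFP and DsRed fluorescence by plate cytometry.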
A549 tox = A549 cytotoxicity, counter-screen for Nrf2 inhibitors | A549 ARE-Fluc cells, CellTiter-Fluor viability, 18-24 h | Potency, µM (top dose mostly 46 µM), for the others: at the top dose activity change, negative = cytotoxicity, usual class: inhibitors | 390,000 tested, 0.16% active | AID 504648; also: potency is read from the fitted curve at half-maximal effect; % is scaled to controls: 0 for no effect and ±100 for the full control effect
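A549 ARE_Fluc cells in 5% FBS OPTI-MEM were exposed to compounds in concentration-response for 18-24 h at 37 deg C. Viability was read by CellTiter-Fluor fluorescence (Ex 405/Em 525) after 30 min, before the luciferase read.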
Nrf2 activator = Nrf2 pathway activation | AREc32 ARE-luciferase reporter (MCF7-derived line), luminescence, 24 h | Potency, µM (top dose mostly 46.1 µM), without a hit: top-dose activation, usual class: activators | 410,000 tested, 0.31% active | AID 624171; also: potency is read from the fitted curve at half-maximal effect; % of control where 0% means no effect; nearly all actives have a fitted effect of over 65% in size
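Reporter line AREc32 (ARE-Fluc), seeded overnight in OPTI-MEM with 5% FBS; compound pin-transferred, 24 hr at 37 deg C, 5% CO2; luminescent read-out.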
Numbers without * were called inactive; ? = inconclusive; . = not tested or not shown; [ ] = remark or other dose. Only some compounds are listed: those with a hit (about 3.2% of all), similar ones and a draw of the others. Unless noted, calls follow the shape of the dose curve; as a rule, active = well fitted curve in the direction sought with a large enough effect; inconclusive = small, poorly fitted or top-dose-only effect, or another doubt; inactive = no such curve, though single readings can be large; an effect the other way counts as inactive or inconclusive.

SMILES | BRCA1 expr act | p53 reactivator | Nrf2 block | IL2 activator | A549 tox | Nrf2 activator
CCOC(=O)Cc1csc(NC(=S)NC(=O)CC(C)C)n1 | 3.1% | 2.9% | 17.9% | -3.2 | 0.4% | 0.2%
Cc1ccc(NC(=O)COc2ncnc3ccccc23)cc1S(=O)(=O)N1CCOCC1 | 0.1% | 3.2% | 3.9% | -3.9 | -0.5% | 1.7%
CCN(CC)S(=O)(=O)c1cc(NC(=O)Cc2n[nH]c(=O)c3ccccc23)ccc1C | -19.6% | -2.4% | 25.9µM* | -1.5 | -11.9% | -0.2%
CCc1nnc(NC(=O)c2cccc(C(=O)Nc3nnc(CC)s3)n2)s1 | -74.8% | -1.0% | 0.259µM* | -0.6 | ? | 3.5%
Oc1ccc(CNCc2ccccc2F)c2cccnc12 | . | . | 1.3µM* | . | -10.5% | .
C=C(C)Cn1cnc2c(oc3nc4c(cc32)CCCC4)c1=O | 5.62µM* | 13.5% | -7.3% | 0.2 | -0.1% | 1.0%
CC(=O)Oc1ccc(Cl)cc1/C=C/c1ccc2ccccc2n1 | -60.8% | . | 5.5% | -4.8 | 1.3% | ?
Cc1ccc([N+](=O)[O-])cc1N(CC(=O)Nc1ccc(S(=O)(=O)Nc2cccc(C(F)(F)F)c2)cc1)S(C)(=O)=O | -94.8% | -2.7% | 20.6µM* | -0.8 | ? | -1.0%
COc1cccc(C(=O)N2c3ccc(C)cc3C(C)(c3ccccc3)CC2(C)C)c1 (centres undefined) | . | . | ? | . | 1.3% | 3.8%
CCc1noc(C)c1C(=O)NCCc1ccc(F)cc1 | 2.6% | -1.4% | 1.5% | 0.1 | 3.8% | 0.8%
COc1cc(Nc2ncc3c(n2)CCN(Cc2cccc(C)c2)C3)cc(OC)c1 | . | . | . | . | 0.4% | 0.4%
Cc1ccc(Cl)cc1N1CCN(C(=O)Cc2cn(C)c3ccccc23)CC1 | -87.2% | 12.1% | ? | -1.6 | -20.6% | -0.2%
CCN(CC)c1ccc(C=N/C(C#N)=C(\N)C#N)cc1 | 2.51µM* | ? | 23.9% | -0.1 | -13.5% | 3.4%
O=C(Nc1cccc(C(F)(F)F)c1)Nc1ccc2snnc2c1 | -60.8% | . | 20.6µM* | . | ? | -1.2%
O=C(CSc1nnc(-c2cccc(Br)c2)o1)N1CCNC1=O | 10µM* | 22.3% | ? | -0.7 | -1.1% | ?
COc1ccccc1OCC(=O)NNC(=O)C1CCN(c2ncnc3sc(C)c(C)c23)CC1 | -11.3% | -10.9% | 23.1µM* | -1.1 | 0.4% | -0.3%
c1ccc(-c2nc(-c3cnc4ccccc4n3)cs2)cc1 | 14.1% | . | . | . | . | .
Cc1cc(/C=C2\NC(=S)N(C)C2=O)ccc1N1CCCC1 | 5.01µM* | 9.6% | ? | 5.8 | -6.5% | 2.4%
CC(C)(C)OC(=O)N1CCC(c2c(C(=O)N3CCN(c4ccccn4)CC3)cnn2-c2ccc(F)cc2F)CC1 | . | . | -22.0% | . | 5.0% | -0.7%
N#CCSc1nccc(-c2cc(Cl)sc2Cl)n1 | -41.1% | -0.5% | -17.3% | 0.0 | 1.0% | 7.94µM*
COc1ccccc1OCCNC(=O)C(=O)c1c[nH]c2ccccc12 | 4.0% | -3.0% | 4.1% | 1.1 | 0.0% | 3.6%
Cc1ccccc1CN1CCN(CC(=O)NCCCN2CCN(c3ccc(F)cc3)CC2)C1=O | -38.2% | 2.1% | 11.6µM* | 0.0 | -0.3% | 14.2%
Fc1ccc(CN2CCN(c3ncnc4scc(-c5ccccc5)c34)CC2)cc1 | -30.3% | 0.4% | 23.1µM* | -2.7 | -3.4% | -0.3%
Cc1cccc(C(=O)N2CCN(c3ncnc4c3cnn4-c3ccccc3)CC2)c1 | -21.8% | -6.0% | 18.4µM* | -2.3 | -15.3% | 2.8%
NC(=O)c1c(NC(=O)c2c(F)cccc2F)sc2c1CCN(Cc1ccccc1)C2 | -8.1% | 10.0% | 17.0% | -1.0 | 9.3% | 3.1%
SMILES | BRCA1 expr act | p53 reactivator | Nrf2 block | IL2 activator | A549 tox | Nrf2 activator
O=C1CN(S(=O)(=O)c2ccc3c(c2)OCCO3)CCN1S(=O)(=O)c1c(F)cccc1F | . | . | 17.0% | . | -4.8% | .
COc1ccccc1NS(=O)(=O)c1ccc2oc(SCc3ccc(C#N)cc3)nc2c1 | -49.9% | -5.6% | 16.4µM* | -2.8 | -11.8% | 10.1%
CCC(C)c1ccc(C(C)NC(=S)NCc2ccc(F)cc2)cc1 (centres undefined) | -57.3% | -4.4% | 14.6µM* | -2.4 | -20.6% | 1.3%
Cc1cc2ccccc2n1CCNC(=O)c1ccccc1F | 3.6% | . | 8.9% | . | 13.2% | 3.2%
Cc1cccc2[nH]c3c(N4CC=C(c5ccc(F)cc5)CC4)ncnc3c12 | -53.1% | -0.3% | 20.6µM* | -4.1 | -9.7% | 5.8%
Cc1cc(C)n(CC(C)NC(=O)c2cc(COc3ccc(F)c(F)c3)on2)n1 (centres undefined) | 92.0% | . | 37.1% | -0.3 | -1.7% | 4.9%
CCCCOc1ccc(C(=O)Nc2cccc(C)n2)cc1 | 2.82µM* | ? | ? | -0.4 | -4.0% | 0.3%
CCOc1ccc(-n2ccnc2SCC(=O)Nc2nc3ccc(C)cc3s2)cc1 | . | . | . | . | -2.8% | -0.3%
COc1ccc(NS(=O)(=O)c2cc(NC(=O)C3CC3)ccc2N2CCCCC2)cc1 | -10.4% | -5.8% | 16.4µM* | 0.6 | -14.5% | 0.5%
COc1ccc(Cn2c(=O)[nH]c3cc(C(=O)N4CCN(c5cc(C)ccc5C)CC4)ccc3c2=O)cc1 | -5.6% | . | -10.0%[9.27 µM] | . | -2.3% | -0.4%
COc1cccc(Cn2nnc(C(=O)Nc3cc(C)ccc3C)c2N)c1 | -16.9% | . | 16.4µM* | . | -4.0% | 3.8%
CC(C)C1Cc2c(sc3[nH]c(=S)n(Cc4ccccc4)c(=O)c23)CO1 (centres undefined) | -39.1% | -1.4% | 16.4µM* | 0.2 | ? | -1.0%
CC(C)=CCC/C(C)=C/CNC(=O)C[C@H]1C[C@H](C(=O)N(C(C)C)C(C)C)[C@@]2(C)c3[nH]c4cc(-c5ccco5)ccc4c3CCN2C1=O | -70.5% | 23.9% | 23.1µM* | -0.5 | ? | 15.0%
COc1ccccc1NS(=O)(=O)c1cc(NC(=O)c2cccnc2)ccc1N1CCCCC1 | -96.1% | -0.6% | 20.6µM* | -1.0 | -14.1% | 3.3%
Cn1ccnc1SCC(=O)Nc1ccc2nc(SCC(=O)NC3CC3)sc2c1 | 3.55µM* | ? | . | 0.5 | -26.4% | 4.4%
CC(=O)Nc1ccc(C(=O)OCCCOC(=O)c2ccc(NC(C)=O)cc2)cc1 | 23.0% | 7.8% | 1.8% | -1.9 | 3.4% | -0.8%
Cc1ccc(OCc2cc(C(=O)N3CCCCCCC3)no2)cc1C | ? | 24.6% | ? | 0.3 | 0.3% | 2.5%
O=S(=O)(c1ccc2c(c1)OCCO2)N1CCN(S(=O)(=O)c2ccc(F)c(F)c2F)CC1 | . | . | 4.8% | . | -3.6% | .
CCOc1ccc(N2CC(c3nc4ccccc4n3CCC3CCCCC3)CC2=O)cc1 (centres undefined) | . | . | -7.0% | . | -7.3% | -1.2%
CN(c1ccccc1)S(=O)(=O)c1cccc(NC(=O)CSc2ncn[nH]2)c1 | -50.8% | 1.6% | ? | -2.9 | 6.9% | -0.1%
